# Laboratory results published in the supplement of paper PMC10646978.
# ± gives the standard deviation.
# Tests used:
# Settings in all cases: modulator concentration 10 µM
# [1] = tested on: RAW-Dual (murine macrophage reporter line); experiment: NF-kB reporter (SEAP) activity fold change vs agonist alone; higher = enhanced NF-kB activity
# Outline: (§1)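 RAW-Dual murine macrophage reporter cells were seeded at 50 000 per well in 384-well plates and pre-incubated 1 hour at 37 °C with compound pin-transferred to 10 μM final. After 1 hour, a PRR agonist was added and cells incubated overnight. Supernatant NF-κB (SEAP, QUANTI-Blue, 620 nm absorbance) and IRF (Lucia luciferase, QUANTI-Luc, luminescence) signals were divided by the mean agonist-only control on the same plate to give fold change. Two replicate plates were averaged, with errors by propagation.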
# [2] = tested on: RAW-Dual (murine macrophage reporter line); experiment: IRF reporter (Lucia luciferase) activity fold change vs agonist alone; higher = enhanced IRF activity
# Outline: as §1
# [3] = tested on: RAW-Dual (murine macrophage reporter line); experiment: viability score (confluency relative to resting cells, overnight) (fraction); higher = more viable, active = viable (0.7 or more)
# Outline: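 Compound was added at a final 10 μM to RAW-Dual macrophages in 384-well plates and left overnight. Confluency was imaged with IncuCyte, and two masks were generated in IncuCyte software over all imaged wells. Each viability score is confluency relative to resting cells, and a compound met the cutoff only when both masks were above 70% of resting cells.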
# [4] = agonist: CpG ODN 1826 0.5 ug/mL
SMILES,"NF-kB reporter [1, 4]",NF-kB reporter ([1]; agonist: LPS 0.1 ug/mL),NF-kB reporter ([1]; agonist: MPLA […]),IRF reporter ([2]; agonist: 3'3'-cGAMP 10 ug/mL),IRF reporter ([2]; agonist: LPS 0.1 ug/mL),IRF reporter ([2]; agonist: MPLA […]),viability score [3]
CCOC(=O)C(C)N(c1ccc(OC)cc1)S(C)(=O)=O (configuration not stated),0.99 ± 0.056,0.985 ± 0.071,0.905 ± 0.053,1.07 ± 0.053,1.22 ± 0.083,1.12 ± 0.27,0.977 (active)
O=C(CN(CCc1ccccc1)S(=O)(=O)c1ccc(Cl)cc1)NCc1ccccn1,0.824 ± 0.065,0.95 ± 0.049,0.987 ± 0.092,0.741 ± 0.035,1.45 ± 0.084,1.49 ± 0.16,1.02 (active)
COc1ccc(-c2nc3cc(C4=NNC(=O)CC4C)ccc3[nH]2)cc1 (configuration not stated),2.4 ± 0.37,1.37 ± 0.23,1.14 ± 0.073,0.164 ± 0.057,1.07 ± 0.25,1.33 ± 0.12,0.775 (active)
CCCc1cc(=O)oc2cc(OCC(=O)OC)c(Cl)cc12,1.1 ± 0.09,0.967 ± 0.13,1.03 ± 0.041,0.96 ± 0.13,1.04 ± 0.1,1.09 ± 0.18,0.998 (active)
COc1ccc(CNc2oc(-c3ccc(COc4ccccc4C)o3)nc2C#N)cc1,1.48 ± 0.11,1.31 ± 0.074,2.3 ± 0.054,1.3 ± 0.073,0.887 ± 0.1,1.34 ± 0.32,0.934 (active)
O=C(CN(c1cc(Cl)cc(Cl)c1)S(=O)(=O)c1ccccc1)N1CCCCCC1,1.06 ± 0.13,1.13 ± 0.1,1.13 ± 0.068,0.943 ± 0.14,0.991 ± 0.062,0.875 ± 0.057,0.996 (active)
N[C@H]1CONC1=O,1.08 ± 0.13,1.06 ± 0.057,1.03 ± 0.074,1.02 ± 0.1,0.957 ± 0.039,0.949 ± 0.1,1.01 (active)
O=C(Cc1ccc(NC(=O)c2ccc(OC(F)(F)F)cc2)cc1)NCC(F)(F)F,1.22 ± 0.094,1.04 ± 0.12,0.994 ± 0.031,0.984 ± 0.055,1.03 ± 0.077,1.04 ± 0.18,0.999 (active)
CCOc1ccc(CN2CCN(c3cc(C)nc4c5c(C)cc(C)nc5nn34)CC2)cc1,0.944 ± 0.08,1.04 ± 0.077,1.02 ± 0.022,1.05 ± 0.1,1 ± 0.14,0.96 ± 0.26,1 (active)
Cl.OC(CCCN1CCCCC1)(c1ccccc1)c1ccccc1,0.856 ± 0.037,0.895 ± 0.088,0.982 ± 0.061,1.63 ± 0.092,1.1 ± 0.3,1.08 ± 0.47,0.998 (active)
C=C1CCC(NS(=O)(=O)c2ccc(-c3coc(C)n3)cc2)CC1,1.04 ± 0.056,1.15 ± 0.091,1.14 ± 0.062,1.22 ± 0.062,1.14 ± 0.11,1.2 ± 0.17,0.834 (active)
C#CCCCCCCCCCCCC(O)CC(O)COC(C)=O (configuration not stated),1.1 ± 0.34,1.06 ± 0.055,1.13 ± 0.083,0.832 ± 0.11,1.17 ± 0.19,1.41 ± 0.19,1 (active)
COc1ccc2[nH]c(S(=O)Cc3ncc(C)c(OC)c3C)nc2n1 (configuration not stated) [Prestw-1351],0.872 ± 0.15,1.15 ± 0.16,0.994 ± 0.11,0.819 ± 0.029,1.11 ± 0.14,1.24 ± 0.13,0.974 (active)
CC/C(=C(\c1ccccc1)c1ccc(OCCN(C)C)cc1)c1ccccc1.O=C(O)CC(O)(CC(=O)O)C(=O)O,0.808 ± 0.064,0.859 ± 0.053,1.09 ± 0.11,0.963 ± 0.048,1.32 ± 0.076,1.38 ± 0.12,1.02 (active)
N#C[C@@H]1C[C@@H]2C[C@@H]2N1C(=O)[C@@H](N)C12CC3CC(CC(O)(C3)C1)C2.O,1.06 ± 0.083,0.968 ± 0.15,0.955 ± 0.024,0.956 ± 0.066,0.921 ± 0.068,0.871 ± 0.074,0.999 (active)
Cc1cc(C(O)CCNC(=O)COc2cccc3c2OC(C)(C)C3)c(C)o1 (configuration not stated),1.04 ± 0.099,1.01 ± 0.15,1.01 ± 0.055,0.883 ± 0.038,0.992 ± 0.051,0.94 ± 0.13,1 (active)
CCOC(=O)c1ccc(N2C(=O)CC(N3CCN(c4ccc([N+](=O)[O-])cc4)CC3)C2=O)cc1 (configuration not stated),0.813 ± 0.072,1.08 ± 0.066,0.928 ± 0.071,1.06 ± 0.039,1.64 ± 0.13,1.47 ± 0.13,0.997 (active)
N#Cc1c(-n2ncnc2-c2cccc([N+](=O)[O-])c2)sc2c1CCCC2,0.954 ± 0.063,1.05 ± 0.085,0.932 ± 0.073,0.932 ± 0.033,1.46 ± 0.12,1.2 ± 0.15,1 (active)
CCc1nc2ccccc2[nH]1,1.04 ± 0.18,0.954 ± 0.076,1.06 ± 0.1,0.998 ± 0.028,1.23 ± 0.12,1.44 ± 0.21,1.01 (active)
CC1CC(=O)C2=C(C1)OC(N)=C(C#N)C2c1ccc(Br)cc1 (configuration not stated),0.847 ± 0.088,0.91 ± 0.17,1 ± 0.056,0.782 ± 0.096,0.904 ± 0.04,0.731 ± 0.12,0.994 (active)
CCCCc1oc2ccccc2c1C(=O)c1cc(I)c(OCCN(CC)CC)c(I)c1.Cl,0.471 ± 0.038,0.988 ± 0.12,1.83 ± 0.34,0.55 ± 0.033,1.6 ± 0.12,1.77 ± 0.15,1 (active)
CCN(CC)C(=S)SSC(=S)N(CC)CC,1.2 ± 0.097,0.633 ± 0.041,2.07 ± 0.22,2.71 ± 0.29,0.201 ± 0.025,0.114 ± 0.018,0.461 (inactive)
Cc1cc(C)n(C2CC(=O)N(c3ccccc3)C2=O)n1 (configuration not stated),1.04 ± 0.08,0.926 ± 0.1,1.21 ± 0.2,1.05 ± 0.04,1.31 ± 0.25,1.42 ± 0.21,1.02 (active)
CN(C)C=C1C(=O)N(c2nc3ccccc3s2)N=C1CSc1ccc(Cl)cc1,0.945 ± 0.078,1.02 ± 0.067,0.916 ± 0.058,0.843 ± 0.029,1.42 ± 0.12,1.15 ± 0.073,1.01 (active)
CC1=NN(c2ccc(C)cc2)C(=O)C1=Cc1c(C)nn(-c2ccc(C)cc2C)c1O,1.03 ± 0.08,0.922 ± 0.089,1.02 ± 0.096,0.986 ± 0.046,1.21 ± 0.2,1.26 ± 0.19,1.03 (active)
Cc1cccc(N(CC(=O)Nc2ccc3c(c2)OCO3)S(C)(=O)=O)c1,0.716 ± 0.06,0.934 ± 0.068,1 ± 0.098,0.784 ± 0.04,1.19 ± 0.071,1.22 ± 0.13,1.02 (active)
